# Data as given in ChEMBL document CHEMBL3433997, “St. Jude Leishmania screening dataset” (2016).
# Molecular target: Solute carrier family 2, facilitated glucose transporter member 1 (Homo sapiens) (UniProt P11166)
# Assay: ST_JUDE_LEISH: Cytotoxicity at 2uM final concentration against transgenic Leishmania Mexicana promastigotes LmGLUT1 that are glucose transport deficient and complemented with the human glucose transporter GLUT1. Activity is measured by DNA content using SYBR green in vitro
# Format: functional
# Solute carrier family 2, facilitated glucose transporter member 1 (Homo sapiens), sequence (P11166 whole entry): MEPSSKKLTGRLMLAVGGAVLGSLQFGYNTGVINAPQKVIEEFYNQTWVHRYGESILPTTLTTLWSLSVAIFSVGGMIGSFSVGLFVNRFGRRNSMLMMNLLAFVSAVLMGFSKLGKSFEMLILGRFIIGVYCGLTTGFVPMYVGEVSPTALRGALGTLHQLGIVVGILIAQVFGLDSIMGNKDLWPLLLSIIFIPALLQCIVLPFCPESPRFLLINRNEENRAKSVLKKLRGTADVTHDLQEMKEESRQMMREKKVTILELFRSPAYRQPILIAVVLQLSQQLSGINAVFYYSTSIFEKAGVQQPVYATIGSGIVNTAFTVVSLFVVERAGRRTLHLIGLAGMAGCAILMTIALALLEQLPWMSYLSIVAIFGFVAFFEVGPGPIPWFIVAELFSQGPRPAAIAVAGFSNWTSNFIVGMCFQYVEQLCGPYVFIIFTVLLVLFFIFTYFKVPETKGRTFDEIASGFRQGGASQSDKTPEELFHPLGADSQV
row,Structure (SMILES),inhibition
1,CCOc1ccc(-c2nonc2NC(=O)c2ccccc2Cl)cc1OCC,5.4%
2,CN1CCC(NCc2cccc(-c3ccc(S(=O)(=O)NCCc4ccccn4)cc3)c2)CC1,3.76%
3,CC1(C)NC(=N)N=C(NOCC=Cc2ccccc2)N1,3.05%
4,CCOC(=O)c1c(NC(NC(=O)c2ccc(C(C)(C)C)cc2)C(Cl)(Cl)Cl)sc2c1CCCC2 (stereo not given),10.5%
5,Cc1ccc(NC(=O)c2cc(Br)cc(N3CCC(N(C)C)CC3)c2)cc1F,7.55%
6,O=C(C=Cc1ccc(Cl)c(Cl)c1)NCCCCCN1CCC(CCCNS(=O)(=O)c2cccc(C(F)(F)F)c2)CC1,0.51%
7,O=C(c1ccc(-c2cccc(-c3nc4cc(F)ccc4[nH]3)c2)cc1)N1CCCCC1CN1CCC(O)C1 (stereo not given),4.71%
8,CNC(=O)c1nc(-c2ccccc2)[nH]c1NC(C)=O,2.72%
9,O=C(Nc1ccc(-c2cccc(-c3nc4cc(C(F)(F)F)ccc4[nH]3)c2)cc1)c1ccncc1,0.97%
10,Cc1ccc(Cn2cnc3cc(C(=O)Nc4ccc(-c5cccc(CN(C)C)c5)cc4)ccc3c2=O)o1,75.5%
11,COc1cc2c(cc1OC)C(C(=O)c1ccccc1)=NCC2,1.66%
12,CS(=O)(=O)c1cccc(-c2cnc3[nH]cc(-c4ccc(CCC(=O)O)cc4)c3c2)c1,0.77%
13,CCOc1cc(Cc2cnc(N)nc2N)cc(OCC)c1-n1cccc1,5.67%
14,CN1CCN(CCCN(Cc2ccc(-c3cccc(CNCc4ccc5c(c4)OCO5)c3)cc2)C(=O)CCC2CCCC2)CC1,2.35%
15,Cc1ccccc1C1CCN(c2ncc(C(=O)Nc3ccccc3)cc2Cl)CC1,0.8%
16,CC(=O)Nc1cccc(-c2cn(-c3ccc(OCc4cccc(F)c4)c(Cl)c3)c3ncncc23)c1,2.04%
17,O=C(NC1CCN(Cc2ccccc2O)C1)c1ccc(Cl)c(Cl)c1 (stereo not given),0.72%
18,CCN(CC)CC(O)CNc1c2ccc([N+](=O)[O-])cc2nc2cc(OC)c(OC)cc12 (stereo not given),69%
19,CCN(CC)CCN(CCCc1ccc(-c2ccc(C(F)(F)F)cc2)cc1)C(=O)Cn1c(CCc2cccc(F)c2F)nc(=O)c2ccccc21,2.87%
20,CCOc1cc(Br)c(C(C)NC(=O)c2cccc(OC)c2)cc1OCC (stereo not given),0.82%

row,Structure (SMILES),inhibition
1,CN1CCCN(c2ccnc3cc4c(cc23)N(C(=O)c2ccccc2Cl)CC4)CC1,-0.76%
2,CN1CCN(CCCN(Cc2csc(-c3ccc(CNCc4ccccc4)cc3)n2)S(=O)(=O)c2ccccc2Cl)CC1,1.75%
3,CC(C)(C)NC(=O)c1ccc(Oc2ccc(OC(F)(F)F)cc2)c(NC(=O)C(C)(C)C)c1,-3.08%
4,N#Cc1cccc(C(=O)Nc2cccc(-c3ccc(CN4CCC(O)CC4)cc3)c2)c1,3.3%
5,C=CCn1c(SCC(=O)Nc2cc(C)ccc2OC)nc2sc(C)cc2c1=O,4.32%
6,CS(=O)(=O)CCNCc1cccc(-c2ccc3c(Nc4cc(O)c(Cl)cc4F)ccnc3c2)c1,6.47%
7,COCc1ccc(CN2CCC(C(=O)Nc3ccc(-c4nc5ccccc5[nH]4)cc3)CC2)o1,7.66%
8,O=S(=O)(Nc1cc2c(cc1O)CCNCC2)c1ccc(-c2ccc(Cl)cc2)cc1,3.27%
9,COc1ccc(NC(=O)/C=C/c2ccccc2Cl)cc1OCCN1CCC(NCc2ccccc2)CC1,3.15%
10,C=Cc1c(C2CCN(CCCCNC(=O)c3ccc(-c4ccc(C#N)cc4)cc3)CC2)ccc2c1CCCC2,1.77%
11,CN1CCN(c2cc3c(cc2Cl)CCN3C(=O)Nc2ccc(NC(=O)c3ccc(C(F)(F)F)cc3)cc2)CC1,3.11%
12,FC(F)(F)c1cnc(Sc2nnc(-c3ccncc3)o2)c(Cl)c1,-0.19%
13,O=C(/C=C/c1ccc(Cl)c(Cl)c1)NCCCCCN1CCC(c2cn[nH]c2-c2ccccc2)CC1,4.33%
14,Fc1ccc2[nH]c(-c3ccc(-c4cccc(CN5CCCCC5)c4)cc3)nc2c1,1.59%
15,O=C(Nc1cccc(-c2cccc(-c3nc4ccccc4[nH]3)c2)c1)c1csnn1,5.15%
16,CCCCCCN1CCC(NCc2ccc(OCCN3CCCC3)cc2)CC1,-1.34%
17,NC(=O)c1ccsc1NC(=O)CNC(c1ccccc1)c1ccc(Cl)cc1 (stereo not given),6.13%
18,Cc1[nH]c(C)c(-c2ccc(Oc3ccc(F)cc3)cc2)c(=O)c1Br,4.89%
19,CC(C)(C)c1nn(-c2ccc(Cl)cc2)c2[nH]c(=O)c(CNC3CCCC3)cc12,7.6%
20,CCC(C)NC(=O)CN1CN(c2ccccc2)C2(CCN(C(=O)c3ccc(-c4ccccc4)cc3)CC2)C1=O (stereo not given),8.23%

# Molecular target: Hexose transporter 1 (Plasmodium falciparum) (UniProt O97467)
# Assay: ST_JUDE_LEISH: Cytotoxicity at 2uM final concentration against transgenic Leishmania Mexicana promastigotes LmPfHT that are glucose transport deficient and complemented with the Plasmodium falciparum hexose transporter. Activity is measured by DNA content using SYBR green in vitro
# Format: functional
row,Structure (SMILES),inhibition
1,CCOc1ccc(-c2nonc2NC(=O)c2ccccc2Cl)cc1OCC,7.22%
2,CN1CCC(NCc2cccc(-c3ccc(S(=O)(=O)NCCc4ccccn4)cc3)c2)CC1,2.04%
3,CC1(C)NC(=N)N=C(NOCC=Cc2ccccc2)N1,2.87%
4,CCOC(=O)c1c(NC(NC(=O)c2ccc(C(C)(C)C)cc2)C(Cl)(Cl)Cl)sc2c1CCCC2 (stereo not given),8.72%
5,Cc1ccc(NC(=O)c2cc(Br)cc(N3CCC(N(C)C)CC3)c2)cc1F,7.67%
6,O=C(C=Cc1ccc(Cl)c(Cl)c1)NCCCCCN1CCC(CCCNS(=O)(=O)c2cccc(C(F)(F)F)c2)CC1,-1.72%
7,O=C(c1ccc(-c2cccc(-c3nc4cc(F)ccc4[nH]3)c2)cc1)N1CCCCC1CN1CCC(O)C1 (stereo not given),4.55%
8,CNC(=O)c1nc(-c2ccccc2)[nH]c1NC(C)=O,3.44%
9,O=C(Nc1ccc(-c2cccc(-c3nc4cc(C(F)(F)F)ccc4[nH]3)c2)cc1)c1ccncc1,1.99%
10,Cc1ccc(Cn2cnc3cc(C(=O)Nc4ccc(-c5cccc(CN(C)C)c5)cc4)ccc3c2=O)o1,59%
11,COc1cc2c(cc1OC)C(C(=O)c1ccccc1)=NCC2,2.92%
12,CS(=O)(=O)c1cccc(-c2cnc3[nH]cc(-c4ccc(CCC(=O)O)cc4)c3c2)c1,1.38%
13,CCOc1cc(Cc2cnc(N)nc2N)cc(OCC)c1-n1cccc1,5.64%
14,CN1CCN(CCCN(Cc2ccc(-c3cccc(CNCc4ccc5c(c4)OCO5)c3)cc2)C(=O)CCC2CCCC2)CC1,2.56%
15,Cc1ccccc1C1CCN(c2ncc(C(=O)Nc3ccccc3)cc2Cl)CC1,0.4%
16,CC(=O)Nc1cccc(-c2cn(-c3ccc(OCc4cccc(F)c4)c(Cl)c3)c3ncncc23)c1,0.08%
17,O=C(NC1CCN(Cc2ccccc2O)C1)c1ccc(Cl)c(Cl)c1 (stereo not given),0.7%
18,CCN(CC)CC(O)CNc1c2ccc([N+](=O)[O-])cc2nc2cc(OC)c(OC)cc12 (stereo not given),71.7%
19,CCN(CC)CCN(CCCc1ccc(-c2ccc(C(F)(F)F)cc2)cc1)C(=O)Cn1c(CCc2cccc(F)c2F)nc(=O)c2ccccc21,2.91%
20,CCOc1cc(Br)c(C(C)NC(=O)c2cccc(OC)c2)cc1OCC (stereo not given),0.03%

row,Structure (SMILES),inhibition
1,CN1CCCN(c2ccnc3cc4c(cc23)N(C(=O)c2ccccc2Cl)CC4)CC1,0.96%
2,CN1CCN(CCCN(Cc2csc(-c3ccc(CNCc4ccccc4)cc3)n2)S(=O)(=O)c2ccccc2Cl)CC1,0.37%
3,CC(C)(C)NC(=O)c1ccc(Oc2ccc(OC(F)(F)F)cc2)c(NC(=O)C(C)(C)C)c1,-1.32%
4,N#Cc1cccc(C(=O)Nc2cccc(-c3ccc(CN4CCC(O)CC4)cc3)c2)c1,-0.89%
5,C=CCn1c(SCC(=O)Nc2cc(C)ccc2OC)nc2sc(C)cc2c1=O,3.15%
6,CS(=O)(=O)CCNCc1cccc(-c2ccc3c(Nc4cc(O)c(Cl)cc4F)ccnc3c2)c1,4.71%
7,COCc1ccc(CN2CCC(C(=O)Nc3ccc(-c4nc5ccccc5[nH]4)cc3)CC2)o1,5.18%
8,O=S(=O)(Nc1cc2c(cc1O)CCNCC2)c1ccc(-c2ccc(Cl)cc2)cc1,-0.71%
9,COc1ccc(NC(=O)/C=C/c2ccccc2Cl)cc1OCCN1CCC(NCc2ccccc2)CC1,2.49%
10,C=Cc1c(C2CCN(CCCCNC(=O)c3ccc(-c4ccc(C#N)cc4)cc3)CC2)ccc2c1CCCC2,4.14%
11,CN1CCN(c2cc3c(cc2Cl)CCN3C(=O)Nc2ccc(NC(=O)c3ccc(C(F)(F)F)cc3)cc2)CC1,8.45%
12,FC(F)(F)c1cnc(Sc2nnc(-c3ccncc3)o2)c(Cl)c1,-5.1%
13,O=C(/C=C/c1ccc(Cl)c(Cl)c1)NCCCCCN1CCC(c2cn[nH]c2-c2ccccc2)CC1,3.45%
14,Fc1ccc2[nH]c(-c3ccc(-c4cccc(CN5CCCCC5)c4)cc3)nc2c1,1.72%
15,O=C(Nc1cccc(-c2cccc(-c3nc4ccccc4[nH]3)c2)c1)c1csnn1,5.92%
16,CCCCCCN1CCC(NCc2ccc(OCCN3CCCC3)cc2)CC1,-0.02%
17,NC(=O)c1ccsc1NC(=O)CNC(c1ccccc1)c1ccc(Cl)cc1 (stereo not given),2.82%
18,Cc1[nH]c(C)c(-c2ccc(Oc3ccc(F)cc3)cc2)c(=O)c1Br,4.31%
19,CC(C)(C)c1nn(-c2ccc(Cl)cc2)c2[nH]c(=O)c(CNC3CCCC3)cc12,6.85%
20,CCC(C)NC(=O)CN1CN(c2ccccc2)C2(CCN(C(=O)c3ccc(-c4ccccc4)cc3)CC2)C1=O (stereo not given),11.5%
